In PubChem BioAssay AID1224865 (Sanford-Burnham Center for Chemical Genomics, 2016) one finds activity change data, which are given here for 60 compounds.

The structures appear in SMILES notation. Values joined by “and” are separate entries in the source; they are usually repeats but may differ in a detail not shown here. Equal values may be shown once. The campaign covered roughly 360,000 compounds. About 1,100 (0.31%) were called active. Cut-off read from the data, not from the text of the source: active = activity change above about 30% (passing the limit was not always enough); inactive = the rest. The entries come from a sample that favours actives as a whole. A structure can be active in one record and inactive in another.

For this test, the target named is Hepatocyte nuclear factor 4-alpha (Homo sapiens) (UniProt P41235). Description: HNF4-alpha DNA association modulation – biochemical, fluorescence polarization, FITC-DNA, primary screen (AID 1224865). The following applies: HNF4a-FITC DNA binding, 1 h, at 10 µM, stronger effect = higher value.
Chain of Hepatocyte nuclear factor 4-alpha (Homo sapiens) (P41235 whole entry, looked up): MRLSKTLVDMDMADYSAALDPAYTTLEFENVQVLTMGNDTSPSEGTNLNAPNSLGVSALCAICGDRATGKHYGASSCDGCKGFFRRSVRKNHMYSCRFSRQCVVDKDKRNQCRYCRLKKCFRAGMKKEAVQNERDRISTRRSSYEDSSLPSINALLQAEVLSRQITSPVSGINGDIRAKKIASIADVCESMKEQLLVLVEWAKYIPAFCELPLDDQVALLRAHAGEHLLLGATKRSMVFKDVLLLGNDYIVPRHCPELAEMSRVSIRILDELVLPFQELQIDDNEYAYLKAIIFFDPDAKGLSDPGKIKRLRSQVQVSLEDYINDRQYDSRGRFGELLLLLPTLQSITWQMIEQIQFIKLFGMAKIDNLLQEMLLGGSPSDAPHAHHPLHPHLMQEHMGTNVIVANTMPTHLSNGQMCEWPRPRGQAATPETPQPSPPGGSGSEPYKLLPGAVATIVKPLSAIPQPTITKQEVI
Take `COc1ccc(NC2=CC(=S)NC(C)(C)C2)cc1`: the activity change is 39.2% (active).
Take `COc1ccc(CN2CCCCC2C)cc1OC` (stereo not given): the activity change is -0.13% (inactive).
`CC(O)c1nc2ccccc2n1Cc1ccc([N+](=O)[O-])cc1` (stereo not given): the activity change was -3.67% (inactive).
`FC(F)Oc1ccc(NC(=S)NCc2ccco2)cc1Cl`: the activity change is 8.22% (inactive).
Regarding `CC1CCN(c2ccc3c(c2)S(=O)(=O)c2cc(C(=O)O)ccc2C3=O)CC1`, the activity change is 14.3% (inactive).
In the case of `Cc1c(C(=O)Nc2cccc(Cl)c2)cn2c(nc3ccccc32)c1C#N`, the activity change was 0.36% (inactive).
Under `O=C(COC(=O)c1ccc(F)cc1F)Nc1ncccn1` stands 38.7% (active).
For `COc1ccc(-c2nc3cc(C)ccn3c2NC2CCCCC2)cc1SC1CCCCC1`, the activity change is 47.8% (active) and 27.6% (inactive).
As to `Cc1c(C=O)n(C)n(-c2ccccc2)c1=O`, the activity change is 1.77% (inactive).
Take `CCOCCCNC(=O)Cc1cc(=O)[nH]c(=O)[nH]1`: the activity change is -0.4% (inactive).
For `O=C(Nc1ccccc1)c1ccccc1Br`, the activity change is -2.18% (inactive).
With `CCCn1nc(C(=O)N2CCCc3ccccc32)c2ccccc2c1=O`, the activity change is 0.42% (inactive).
Take `O=C(CO/N=C/c1ccc(OC(F)F)cc1)NCc1ccc(F)cc1`: the activity change is -1.87% (inactive).
In the case of `O=C(O)c1ccc(NN=CC2=C(N3CCOCC3)/C(=C/c3ccccc3)CC2)cc1`, the activity change is 41.5% (active).
Consider `O=S(=O)(Cc1ccc(Cl)cc1Cl)c1ccc(Cl)cc1`, for which the activity change was 1.8% (inactive).
For `O=C(NC1CCCC1)C1c2ccccc2OCC(=O)N1CC(F)(F)F` (stereo not given), the activity change was 2% (inactive).
Turning to `Cc1nc(N)sc1N=Nc1c(C)n(C)n(-c2ccccc2)c1=O`, the activity change is 6.08% (inactive).
The figure for `CCCN(CCC)c1nc2c(C)cccn2c(=O)c1/C=C1/SC(=S)N(Cc2ccco2)C1=O` is 8.02% (inactive); for `CCOC(=O)C1CCN(C(=O)C2CCN(S(=O)(=O)N3CCCC3)CC2)CC1` it is -3.6% (inactive); for `CC(C)C[C@H](NC(=O)[C@@H]1O[C@H]1C(=O)O)C(=O)NCCCCN=C(N)N` it is 2.71% (inactive).
With `CC(=O)c1c(C)[nH]c(C(=O)OCC(=O)NCCC(C)C)c1C`, the activity change is -3.31% (inactive).
As for `C=CC[C@H](CC(=O)N(CCO)Cc1ccccc1)C(=O)N[C@@H](COC(=O)[C@@H](CC=C)Cc1ccc(F)cc1)Cc1ccccc1`, the activity change is 2.32% (inactive).
As to `Cc1cc(NC(=O)CSc2nc(=O)cc(N)n2-c2ccc(F)cc2)no1`, the activity change was -1.93% (inactive).
Take `CCOC(=O)N1CCN(C(=O)C2CCN(S(C)(=O)=O)CC2)CC1`: the activity change is 30.5% (active).
The figure for `CCOC(=O)C1CCCN(C(=O)CSc2nnc3nc(C)cc(C)n23)C1` (stereo not given) is -2.41% (inactive); for `COc1cccc(-c2ccc3c(c2)S(=O)(=O)c2cccc(C(=O)O)c2C3=O)c1OC` it is 1.88% (inactive).
With `N#Cc1ccc(C(=O)Nc2cccc3cccnc23)c(F)c1`, the activity change is 43.6% (active).
With `Cc1ccc(S(=O)(=O)c2ccc(Cl)cc2)cc1S(=O)(=O)NC(C(=O)O)C(C)C` (stereo not given), the activity change was -3.32% (inactive).
With `Cc1ccccc1OCCC(=O)Nc1c(C)n(C)n(-c2ccccc2)c1=O`, the activity change was -0.09% (inactive).
The figure for `O=C(NN1C(=O)C2C3C=CC(C3)C2C1=O)c1ccco1` (stereo not given) is 1.06% (inactive); for `Cc1oc2nc(SCC(=O)Nc3ccc(S(N)(=O)=O)cc3)nc(NC(=O)c3ccccc3)c2c1C` it is -0.08% (inactive); for `Cc1nc(SCC(=O)Nc2cc(C)on2)c2c(C)c(C)sc2n1` it is 49.9% (active).
Take `O=C1CCC(C(=O)N2CCCCO2)CN1Cc1cccc(C(F)(F)F)c1` (stereo not given): the activity change was 1.26% (inactive).
For the compound `CCC(c1nc2ccccc2[nH]1)n1c(=O)c(-c2cccs2)nc2ccccc21` (stereo not given), the activity change was 4.95% (inactive).
The figure for `O=[N+]([O-])c1ccc(N=NNc2ccc([N+](=O)[O-])cc2)cc1` is 54.8% (active); for `O=C(CC1SC(=Nc2ccccc2F)N(CCN2CCOCC2)C1=O)Nc1ccc(F)cc1F` (stereo not given) it is 2.99% (inactive); for `Fc1cccc(Cc2c(-c3ccc(Cl)cc3)nc3ccc(Cl)cn23)c1` it is 6.82% (inactive).
Turning to `CCOC(=O)/C(C#N)=C/c1ccc(N2CCCCC2)cc1`, the activity change is 42.2% (active).
As to `NC(=O)Cn1nc([N+](=O)[O-])nc1Oc1ccc(Br)cc1`, the activity change was 3.81% (inactive).
`COC(=O)/C(C#N)=C/c1occc1C`: the activity change was -1.39% (inactive).
On to `CC1CCCCC1NC(=O)C1CCCN1S(=O)(=O)c1cccc2nsnc12` (stereo not given), for which the activity change is -0.79% (inactive).
As for `CCc1ccc(C2C(C#N)=C(N)N(N(C)C)C3=C2C(=O)CCC3)s1` (stereo not given), the activity change was 0.21% (inactive).
With `CC(C)(C)NC(=O)c1ccc(Cn2cc(C(F)(F)F)ccc2=O)cc1`, the activity change is -4.39% (inactive).
Regarding `Cc1cc(C(=O)CC#N)c(C)n1-c1c(C)n(C)n(-c2ccccc2)c1=O`, the activity change is 11.5% (inactive).
As to `COc1ccc(-c2ccc(C(=O)NCCN3CCOCC3)c3occc23)c(C)c1`, the activity change is -3.94% (inactive).
In the case of `O=C(c1ccc[nH]c1=S)N1CCN(S(=O)(=O)c2ccc(Br)cc2Cl)CC1`, the activity change is 0.57% (inactive).
In the case of `COC(=O)c1ccccc1N=NNc1ccc([N+](=O)[O-])cc1`, the activity change was -3.24% (inactive).
For the compound `COc1cc(O)c2c(=O)c3c(O)c(O)ccc3oc2c1OC`, the activity change is 3.57% (inactive).
`CCc1ccc2nc3sc(C(=O)Nc4nnc(CC)s4)c(N)c3cc2c1`: the activity change was 45.1% (active).
On to `COc1cc(N=Cc2c(O)c3ccccc3oc2=O)c(OC)cc1Cl`, for which the activity change is 98.2% (active).
Take `O=C(Nc1cccc(-c2nc3ccccc3[nH]2)c1)c1ccc(C(=O)Nc2cccc(-c3nc4ccccc4[nH]3)c2)cc1`: the activity change was 81.8% (active).
Under `Cc1sc2nc(-c3ccccc3F)oc(=O)c2c1C` stands 0.82% (inactive); under `CCc1ccc(CN2C(=O)c3ccccc3C2C(=O)NCC2CCCO2)cc1` (stereo not given), 0.41% (inactive).
Consider `NC(=O)C1(Nc2ccc([N+](=O)[O-])cc2)CCCC1`, for which the activity change was -1.78% (inactive).
`COc1cc(/C=N\NC(=O)c2nonc2N)c(OC)cc1Br`: the activity change was -0.19% (inactive).
In the case of `O=C(CCN1C(=O)C2CCCCC2C1=O)Nc1ccc(OC(F)F)cc1` (stereo not given), the activity change is 1.26% (inactive).
Under `CCOc1ccc(C(=O)Nc2cccc(SC)c2)cc1` stands 0.43% (inactive); under `Cc1cccc2cc3c(N)c(C(=O)N4CCCc5ccccc54)sc3nc12`, 47.6% (active); under `COC(=O)c1c(C)oc(C)c1S(=O)(=O)Nc1ccc(C(C)C)cc1`, -0.92% (inactive).
Take `COC(=O)[C@]1(C)N[C@H](c2ccc(-c3ccc(Cl)c(Cl)c3)cc2)[C@@H]2C(=O)N(C)C(=O)[C@@H]21`: the activity change was -0.96% (inactive).
